Laboratory results from PubChem BioAssay (NCATS).
Results filed as inconclusive are left out. Values without a mark were called inactive. Calls of active or inactive are those of the source. The call rests on the fitted dose curve; in most records, active means well fitted cell-killing curve with a large enough effect; inconclusive means small, poorly fitted or top-dose-only effect, or effect the other way; inactive means no such curve, though single readings can be large or run the other way.

Legend:
[1] = Quantitative High-Throughput drug screen in 47 multiple myeloma cell lines against the NCATS MIPE library collection: OCIMY1_PLB cell viability assay (AID 1918979); further: nearly all actives have a fitted effect of over 35% in size
Procedure, shortened: (§1)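 Cells were exposed to library compounds for 48 hours, after which ATP was measured by CellTiter-Glo. Signal was taken as median relative luminescence units.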

[2] = Quantitative High-Throughput drug screen in 47 multiple myeloma cell lines against the NCATS MIPE library collection: MM1S_ATCC cell viability assay (AID 1918980); further: nearly all actives have a fitted effect of over 45% in size
Procedure, shortened: as §1

[3] = Quantitative High-Throughput drug screen in 47 multiple myeloma cell lines against the NCATS MIPE library collection: MM1R_ATCC cell viability assay (AID 1918981); further: nearly all actives have a fitted effect of over 35% in size
Procedure, shortened: as §1

[4] = Quantitative High-Throughput drug screen in 47 multiple myeloma cell lines against the NCATS MIPE library collection: LP1_DSMZ cell viability assay (AID 1918982); further: nearly all actives have a fitted effect of over 35% in size
Procedure, shortened: as §1

[5] = Quantitative High-Throughput drug screen in 47 multiple myeloma cell lines against the NCATS MIPE library collection: KMS28PE_JCRB cell viability assay (AID 1918983); further: nearly all actives have a fitted effect of over 35% in size
Procedure, shortened: as §1

[6] = Quantitative High-Throughput drug screen in 47 multiple myeloma cell lines against the NCATS MIPE library collection: L363_DSMZ cell viability assay (AID 1918984); further: nearly all actives have a fitted effect of over 40% in size
Procedure, shortened: as §1

[7] = Quantitative High-Throughput drug screen in 47 multiple myeloma cell lines against the NCATS MIPE library collection: KMS34_JCRB cell viability assay (AID 1918985); further: nearly all actives have a fitted effect of over 40% in size
Procedure, shortened: as §1

[8] = Quantitative High-Throughput drug screen in 47 multiple myeloma cell lines against the NCATS MIPE library collection: OCIMY7_PLB cell viability assay (AID 1918987); conditions: OCI-MY7 myeloma viability, CellTiter-Glo ATP, 48 h; viability (% of DMSO): at 45.8 µM (top of the series); further: nearly all actives have a fitted effect of over 65% in size
Procedure, shortened: as §1

[9] = Quantitative High-Throughput drug screen in 47 multiple myeloma cell lines against the NCATS MIPE library collection: OCIMY5_PLB cell viability assay (AID 1918988); further: nearly all actives have a fitted effect of over 65% in size
Procedure, shortened: as §1

[10] = Quantitative High-Throughput drug screen in 47 multiple myeloma cell lines against the NCATS MIPE library collection: OPM1_PLB cell viability assay (AID 1918989); further: nearly all actives have a fitted effect of over 40% in size
Procedure, shortened: as §1

[11] = Quantitative High-Throughput drug screen in 47 multiple myeloma cell lines against the NCATS MIPE library collection: SKMM1_PLB cell viability assay (AID 1919863); conditions: SKMM1 myeloma viability, CellTiter-Glo ATP, 48 h; viability: hits give low values; further: nearly all actives have a fitted effect of over 35% in size
Procedure, shortened: as §1

[12] = Quantitative High-Throughput drug screen in 47 multiple myeloma cell lines against the NCATS MIPE library collection: U266_ATCC cell viability assay (AID 1919864); further: nearly all actives have a fitted effect of over 35% in size
Procedure, shortened: as §1

[13] = Quantitative High-Throughput drug screen in 47 multiple myeloma cell lines against the NCATS MIPE library collection: XG6_PLB cell viability assay (AID 1919865); further: nearly all actives have a fitted effect of over 40% in size
Procedure, shortened: as §1

[14] = Quantitative High-Throughput drug screen in 47 multiple myeloma cell lines against the NCATS MIPE library collection: XG1_PLB cell viability assay (AID 1919866); further: nearly all actives have a fitted effect of over 35% in size
Procedure, shortened: as §1

[15] = Quantitative High-Throughput drug screen in 47 multiple myeloma cell lines against the NCATS MIPE library collection: VP6_DJ cell viability assay (AID 1919867); further: nearly all actives have a fitted effect of over 40% in size
Procedure, shortened: as §1

[16] = Quantitative High-Throughput drug screen in 47 multiple myeloma cell lines against the NCATS MIPE library collection: UTMC2_PLB cell viability assay (AID 1919868); conditions: CellTiter-Glo ATP luminescence, 48 h; viability (% of DMSO control): at 45.8 µM (top of the series); further: nearly all actives have a fitted effect of over 55% in size
Procedure, shortened: as §1

[17] = Quantitative High-Throughput drug screen in 47 multiple myeloma cell lines against the NCATS MIPE library collection: PCM6_Riken cell viability assay (AID 1919870); further: nearly all actives have a fitted effect of over 30% in size
Procedure, shortened: as §1

[18] = Quantitative High-Throughput drug screen in 47 multiple myeloma cell lines against the NCATS MIPE library collection: RPMI8226_ATCC cell viability assay (AID 1919871); further: nearly all actives have a fitted effect of over 30% in size
Procedure, shortened: as §1

[19] = Quantitative High-Throughput drug screen in 47 multiple myeloma cell lines against the NCATS MIPE library collection: OPM2_DSMZ cell viability assay (AID 1919872); further: nearly all actives have a fitted effect of over 30% in size
Procedure, shortened: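 Viability readout: CellTiter-Glo luminescence following 5 min room-temperature incubation with reagent. Prior exposure: 48 h, 37C, humidified 5% CO2, 500 cells per well.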

[20] = Quantitative High-Throughput drug screen in 47 multiple myeloma cell lines against the NCATS MIPE library collection: PE2_PLB cell viability assay (AID 1919869); further: nearly all actives have a fitted effect of over 35% in size
Procedure, shortened: as §1
Potency means the concentration at half of the fitted maximal effect.

SMILES	Potency [1]	Potency [2]	Potency [3]	Potency [4]	Potency [5]	Potency [6]	Potency [7]	Potency [8]	Potency [9]	Potency [10]	Potency [11]	Potency [12]	Potency [13]	Potency [14]	Potency [15]	Potency [16]	Potency [17]	Potency [18]	Potency [19]	Potency [20]
O=C1NCCc2[nH]c(-c3ccncc3)cc21	5.9 µM (active)	3.72 µM (active)	2.64 µM (active)	4.18 µM (active)	4.69 µM (active)	2.35 µM (active)	5.26 µM (active)	2.09 µM (active)	8.33 µM (active)	4.69 µM (active)	5.26 µM (active)	2.64 µM (active)	1.87 µM (active)	2.09 µM (active)	3.72 µM (active)	3.72 µM (active)	1.66 µM (active)	16.6 µM (active)	14.8 µM (active)	–
CN(C)CCN1C(=O)c2cccc3cc(N)cc(c23)C1=O	23.5 µM (active)	14.8 µM (active)	9.35 µM (active)	20.9 µM (active)	16.6 µM (active)	16.6 µM (active)	23.5 µM (active)	–	23.5 µM (active)	–	–	–	14.8 µM (active)	16.6 µM (active)	14.8 µM (active)	5.9 µM (active)	16.6 µM (active)	–	–	20.9 µM (active)
COc1cccc2c1C(=O)c1c(O)c3c(c(O)c1C2=O)C[C@@](O)(C(=O)CO)C[C@@H]3O[C@H]1C[C@H](N)[C@@H](O)[C@H](C)O1	1.66 µM (active)	0.0662 µM (active)	0.118 µM (active)	1.87 µM (active)	0.526 µM (active)	1.87 µM (active)	0.743 µM (active)	2.09 µM (active)	0.526 µM (active)	0.743 µM (active)	0.935 µM (active)	1.32 µM (active)	0.148 µM (active)	0.526 µM (active)	0.935 µM (active)	0.118 µM (active)	0.209 µM (active)	–	2.09 µM (active)	–
NC[C@H]1O[C@H](O[C@H]2[C@@H](O)[C@@H](O[C@H]3O[C@H](CO)[C@@H](O)[C@H](N)[C@@H]3O)[C@H](N)C[C@@H]2N)[C@H](N)C[C@H]1O	inactive	inactive	inactive	inactive	inactive	inactive	inactive	–	inactive	–	–	inactive	inactive	inactive	inactive	–	inactive	–	inactive	inactive
CCc1ccc(C(=O)Nc2cc(CN3CCN(C)CC3)cc(C(F)(F)F)c2)cc1C#Cc1cnc2ccnn2c1	16.6 µM (active)	16.6 µM (active)	18.7 µM (active)	16.6 µM (active)	16.6 µM (active)	6.62 µM (active)	10.5 µM (active)	1.87 µM (active)	1.87 µM (active)	7.43 µM (active)	16.6 µM (active)	18.7 µM (active)	4.18 µM (active)	4.69 µM (active)	9.35 µM (active)	11.8 µM (active)	3.72 µM (active)	20.9 µM (active)	–	4.69 µM (active)
C=Cc1c(C)c2cc3nc(cc4[nH]c(cc5nc(cc1[nH]2)C(C)=C5CCC(=O)O)c(CCC(=O)OC)c4C)[C@@]1(C)C3=CC=C(C(=O)OC)[C@H]1C(=O)OC	2.35 µM (active)	0.0526 µM (active)	0.0935 µM (active)	1.05 µM (active)	0.743 µM (active)	0.526 µM (active)	0.743 µM (active)	0.662 µM (active)	0.0418 µM (active)	–	0.743 µM (active)	0.296 µM (active)	0.0332 µM (active)	0.0935 µM (active)	0.118 µM (active)	0.105 µM (active)	0.0833 µM (active)	–	1.05 µM (active)	0.209 µM (active)
Cc1ncc(-c2ccnc(Nc3ccc(S(C)(=O)=O)cc3)n2)n1C(C)C	6.62 µM (active)	2.64 µM (active)	2.35 µM (active)	3.32 µM (active)	5.26 µM (active)	1.66 µM (active)	1.87 µM (active)	0.833 µM (active)	3.32 µM (active)	2.35 µM (active)	5.26 µM (active)	3.32 µM (active)	1.87 µM (active)	1.48 µM (active)	1.87 µM (active)	3.32 µM (active)	0.743 µM (active)	5.9 µM (active)	3.72 µM (active)	2.35 µM (active)
C[C@H](NCc1ccc2c(c1)nc(NC(=O)c1ccc(-c3cn[nH]c3)s1)n2CCc1ccccc1)C(C)(C)C	1.87 µM (active)	1.66 µM (active)	1.66 µM (active)	1.05 µM (active)	2.35 µM (active)	0.469 µM (active)	1.05 µM (active)	0.418 µM (active)	0.833 µM (active)	–	2.96 µM (active)	–	0.935 µM (active)	0.743 µM (active)	0.526 µM (active)	0.935 µM (active)	0.418 µM (active)	2.96 µM (active)	2.09 µM (active)	1.05 µM (active)
